From article PMC7862700, “An all-to-all approach to the identification of sequence-specific readers for epigenetic DNA modifications on cytosine”

Columns and labels:
Assay in all cases: DAPPL (digital affinity profiling via proximity ligation, sequencing); 10 mM Tris-HCl pH 7.5, 50 mM NaCl, 1 mM DTT, 4% glycerol, room temperature, 30 min; GST-TFs on glutathione beads, 16-mer random dsDNA library, 0.1% formaldehyde crosslink after washing; high values mean tight binding
Details in all cases: protein: recombinant; tags: N-terminal GST; dsDNA, one strand shown
GABPA = biological target: T1, GABPA (Homo sapiens, UniProt Q06546 1-454)
T1 sequence: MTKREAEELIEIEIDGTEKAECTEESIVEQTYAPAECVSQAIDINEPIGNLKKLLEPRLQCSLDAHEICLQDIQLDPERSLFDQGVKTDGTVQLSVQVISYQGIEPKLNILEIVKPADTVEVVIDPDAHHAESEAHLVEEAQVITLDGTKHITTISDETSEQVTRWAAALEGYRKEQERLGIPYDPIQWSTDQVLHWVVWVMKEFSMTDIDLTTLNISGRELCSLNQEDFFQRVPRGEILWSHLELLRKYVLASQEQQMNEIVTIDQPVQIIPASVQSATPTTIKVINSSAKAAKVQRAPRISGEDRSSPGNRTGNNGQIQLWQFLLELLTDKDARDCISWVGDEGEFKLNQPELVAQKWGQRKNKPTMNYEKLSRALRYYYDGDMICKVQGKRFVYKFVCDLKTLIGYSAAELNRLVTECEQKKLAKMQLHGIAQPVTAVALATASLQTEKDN
Procedure, shortened: (§1)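 GST fusions of human transcription factors were expressed in yeast and captured with glutathione beads. Once given DNA barcodes and pooled alongside a tag-only sample, they were incubated for 30 min at room temperature with 200 nmole of a random double-stranded 16-mer DNA library in Tris/NaCl/DTT/glycerol buffer, then washed, crosslinked (0.1% formaldehyde), proximity-ligated, PCR-amplified and sequenced on an Illumina NextSeq500. The binding signal of each hexamer is its read frequency for a factor divided by its frequency for the tag-only sample.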

FEV = biological target: T2, FEV (Homo sapiens, UniProt Q99581 1-238)
T2 sequence: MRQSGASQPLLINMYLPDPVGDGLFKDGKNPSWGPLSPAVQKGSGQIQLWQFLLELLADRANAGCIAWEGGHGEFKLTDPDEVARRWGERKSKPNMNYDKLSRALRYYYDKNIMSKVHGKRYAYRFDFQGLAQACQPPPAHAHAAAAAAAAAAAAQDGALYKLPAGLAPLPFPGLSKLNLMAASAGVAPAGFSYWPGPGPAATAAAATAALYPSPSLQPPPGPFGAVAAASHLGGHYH
Procedure, shortened: as §1

SPIC = biological target: T3, SPIC (Homo sapiens, UniProt Q8N5J4 1-248)
T3 sequence: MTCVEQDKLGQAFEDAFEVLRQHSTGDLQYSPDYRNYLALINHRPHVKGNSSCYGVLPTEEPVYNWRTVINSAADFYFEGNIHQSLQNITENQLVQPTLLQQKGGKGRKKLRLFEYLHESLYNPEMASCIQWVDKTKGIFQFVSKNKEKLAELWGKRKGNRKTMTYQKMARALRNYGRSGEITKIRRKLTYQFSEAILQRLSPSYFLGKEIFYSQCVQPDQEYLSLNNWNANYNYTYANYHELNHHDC
Procedure, shortened: as §1

ELF4 = ELF4 (Homo sapiens, UniProt Q99607 1-663)
Procedure, shortened: as §1

ETV2 = biological target: T4, ETV2 (Homo sapiens, UniProt O00321 1-342)
T4 sequence: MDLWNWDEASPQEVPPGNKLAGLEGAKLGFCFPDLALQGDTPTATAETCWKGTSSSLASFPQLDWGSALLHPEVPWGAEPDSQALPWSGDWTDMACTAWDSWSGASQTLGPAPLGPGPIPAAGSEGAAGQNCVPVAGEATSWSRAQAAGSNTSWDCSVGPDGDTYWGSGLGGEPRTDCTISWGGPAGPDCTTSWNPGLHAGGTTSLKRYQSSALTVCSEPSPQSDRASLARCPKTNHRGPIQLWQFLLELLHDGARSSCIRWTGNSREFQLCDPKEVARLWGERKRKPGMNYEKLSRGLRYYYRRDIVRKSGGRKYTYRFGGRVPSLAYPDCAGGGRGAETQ
Procedure, shortened: as §1

CRX = CRX (Homo sapiens, UniProt O43186 1-299)
Procedure, shortened: as §1

ETS2 = biological target: T5, ETS2 (Homo sapiens, UniProt P15036 1-469)
T5 sequence: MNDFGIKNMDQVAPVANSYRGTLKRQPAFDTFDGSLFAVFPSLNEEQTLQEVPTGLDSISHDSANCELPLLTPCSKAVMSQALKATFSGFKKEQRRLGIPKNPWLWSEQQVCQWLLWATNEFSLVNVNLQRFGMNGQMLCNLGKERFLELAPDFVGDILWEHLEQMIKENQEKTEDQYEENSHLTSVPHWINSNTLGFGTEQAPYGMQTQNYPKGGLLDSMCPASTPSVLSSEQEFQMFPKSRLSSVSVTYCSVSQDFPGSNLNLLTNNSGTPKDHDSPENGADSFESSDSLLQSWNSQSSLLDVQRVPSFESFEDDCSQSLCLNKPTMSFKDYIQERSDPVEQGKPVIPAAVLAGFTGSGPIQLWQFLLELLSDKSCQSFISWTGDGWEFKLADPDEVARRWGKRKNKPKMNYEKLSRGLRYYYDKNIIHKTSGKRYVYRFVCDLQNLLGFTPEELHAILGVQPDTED
Procedure, shortened: as §1

ETV7 = biological target: T6, ETV7 (Homo sapiens, UniProt Q9Y603 1-341)
T6 sequence: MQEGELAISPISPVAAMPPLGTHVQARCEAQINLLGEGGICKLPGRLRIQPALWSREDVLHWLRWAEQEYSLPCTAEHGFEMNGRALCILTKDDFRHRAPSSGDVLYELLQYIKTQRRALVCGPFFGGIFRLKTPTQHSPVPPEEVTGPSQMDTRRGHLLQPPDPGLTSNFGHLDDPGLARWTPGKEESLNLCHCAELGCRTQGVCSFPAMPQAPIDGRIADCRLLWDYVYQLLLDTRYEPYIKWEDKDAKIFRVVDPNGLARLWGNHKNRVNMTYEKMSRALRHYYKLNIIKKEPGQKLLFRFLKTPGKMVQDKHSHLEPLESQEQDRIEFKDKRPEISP
Procedure, shortened: as §1

ELF5 = biological target: T7, ELF5 (Homo sapiens, UniProt Q9UKW6-2 1-255)
T7 sequence: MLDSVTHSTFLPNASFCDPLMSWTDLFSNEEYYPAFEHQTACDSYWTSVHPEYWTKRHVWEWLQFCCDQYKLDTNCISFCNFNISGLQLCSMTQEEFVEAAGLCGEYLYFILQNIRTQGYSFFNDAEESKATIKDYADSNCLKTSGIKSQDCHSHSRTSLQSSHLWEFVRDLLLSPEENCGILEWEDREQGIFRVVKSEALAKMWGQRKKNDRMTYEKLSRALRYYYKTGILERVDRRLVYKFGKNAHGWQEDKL
Procedure, shortened: as §1

SPIB = SPIB (Homo sapiens, UniProt Q01892 1-262)
Procedure, shortened: as §1

ERG = biological target: T8, ERG (Homo sapiens, UniProt P11308 1-479)
T8 sequence: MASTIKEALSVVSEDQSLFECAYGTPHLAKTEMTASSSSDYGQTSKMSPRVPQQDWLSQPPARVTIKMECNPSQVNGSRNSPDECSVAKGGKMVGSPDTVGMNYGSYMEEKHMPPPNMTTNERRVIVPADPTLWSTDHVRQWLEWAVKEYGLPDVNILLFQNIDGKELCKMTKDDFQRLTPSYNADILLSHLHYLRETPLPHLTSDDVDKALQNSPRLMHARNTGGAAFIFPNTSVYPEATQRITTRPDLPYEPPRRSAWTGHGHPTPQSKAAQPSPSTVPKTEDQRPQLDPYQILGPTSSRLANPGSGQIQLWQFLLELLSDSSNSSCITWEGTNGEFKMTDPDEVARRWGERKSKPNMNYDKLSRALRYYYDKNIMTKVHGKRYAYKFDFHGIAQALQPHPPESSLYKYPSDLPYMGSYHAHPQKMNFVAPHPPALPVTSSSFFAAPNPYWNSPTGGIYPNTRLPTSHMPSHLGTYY
Procedure, shortened: as §1

ELF1 = ELF1 (Homo sapiens, UniProt P32519 1-619)
Procedure, shortened: as §1

SPI1 = SPI1 (Homo sapiens, UniProt P17947 1-270)
Procedure, shortened: as §1

ELK3 = biological target: T9, ELK3 (Homo sapiens, UniProt P41970 1-407)
T9 sequence: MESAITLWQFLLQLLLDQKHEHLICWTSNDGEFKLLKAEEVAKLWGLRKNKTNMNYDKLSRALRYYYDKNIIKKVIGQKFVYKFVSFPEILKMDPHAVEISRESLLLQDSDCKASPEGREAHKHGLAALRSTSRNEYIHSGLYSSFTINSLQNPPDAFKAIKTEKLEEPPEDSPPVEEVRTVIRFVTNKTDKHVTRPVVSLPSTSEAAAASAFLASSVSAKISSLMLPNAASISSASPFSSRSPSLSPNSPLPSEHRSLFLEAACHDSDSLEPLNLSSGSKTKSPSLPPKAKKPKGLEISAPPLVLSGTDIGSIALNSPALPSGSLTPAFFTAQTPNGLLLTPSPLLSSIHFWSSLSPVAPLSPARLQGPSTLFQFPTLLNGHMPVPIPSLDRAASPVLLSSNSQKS
Procedure, shortened: as §1

ELK4 = biological target: T10, ELK4 (Homo sapiens, UniProt P28324-2 1-405)
T10 sequence: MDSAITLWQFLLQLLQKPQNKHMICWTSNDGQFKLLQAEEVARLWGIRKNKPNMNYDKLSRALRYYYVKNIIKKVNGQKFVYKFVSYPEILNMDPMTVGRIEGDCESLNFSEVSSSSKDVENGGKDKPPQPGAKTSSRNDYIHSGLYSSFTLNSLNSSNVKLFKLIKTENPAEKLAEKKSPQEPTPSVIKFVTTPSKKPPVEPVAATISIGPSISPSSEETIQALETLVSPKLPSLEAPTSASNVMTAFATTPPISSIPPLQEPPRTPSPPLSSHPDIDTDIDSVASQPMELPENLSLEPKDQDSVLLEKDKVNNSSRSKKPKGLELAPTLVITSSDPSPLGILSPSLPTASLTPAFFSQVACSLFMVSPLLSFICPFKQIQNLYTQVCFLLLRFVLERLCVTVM
Procedure, shortened: as §1

ELF3 = biological target: T11, ELF3 (Homo sapiens, UniProt P78545 1-371)
T11 sequence: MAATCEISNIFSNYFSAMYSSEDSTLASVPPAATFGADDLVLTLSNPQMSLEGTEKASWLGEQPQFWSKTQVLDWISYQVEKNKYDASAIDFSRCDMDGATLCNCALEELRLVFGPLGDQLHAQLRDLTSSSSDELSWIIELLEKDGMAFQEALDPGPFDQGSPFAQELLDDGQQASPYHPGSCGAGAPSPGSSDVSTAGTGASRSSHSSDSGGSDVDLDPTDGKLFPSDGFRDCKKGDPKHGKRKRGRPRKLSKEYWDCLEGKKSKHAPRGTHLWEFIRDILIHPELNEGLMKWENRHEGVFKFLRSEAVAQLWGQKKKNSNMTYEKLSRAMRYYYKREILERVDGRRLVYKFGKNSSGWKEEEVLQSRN
Procedure, shortened: as §1

ETV6 = ETV6 (Homo sapiens, UniProt P41212 1-452)
Procedure, shortened: as §1

ELF4, sequence (Q99607 whole entry): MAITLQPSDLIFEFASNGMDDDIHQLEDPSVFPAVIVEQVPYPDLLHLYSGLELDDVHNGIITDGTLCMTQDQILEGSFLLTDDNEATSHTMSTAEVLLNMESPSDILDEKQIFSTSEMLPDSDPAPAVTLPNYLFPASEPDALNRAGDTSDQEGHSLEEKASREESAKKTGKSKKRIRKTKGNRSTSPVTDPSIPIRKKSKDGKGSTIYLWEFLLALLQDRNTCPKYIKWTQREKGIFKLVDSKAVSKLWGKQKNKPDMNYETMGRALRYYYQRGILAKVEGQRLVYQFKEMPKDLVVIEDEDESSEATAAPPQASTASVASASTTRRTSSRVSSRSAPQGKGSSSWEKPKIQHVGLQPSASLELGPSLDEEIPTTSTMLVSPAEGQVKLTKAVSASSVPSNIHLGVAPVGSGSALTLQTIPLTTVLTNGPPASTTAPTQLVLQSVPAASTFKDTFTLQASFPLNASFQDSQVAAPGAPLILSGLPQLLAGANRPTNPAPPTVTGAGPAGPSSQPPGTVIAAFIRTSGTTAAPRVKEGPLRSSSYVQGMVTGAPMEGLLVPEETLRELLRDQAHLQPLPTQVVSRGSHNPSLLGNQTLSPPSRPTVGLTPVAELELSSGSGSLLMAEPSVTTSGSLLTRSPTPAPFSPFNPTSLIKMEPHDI
SPIB, sequence (Q01892 whole entry): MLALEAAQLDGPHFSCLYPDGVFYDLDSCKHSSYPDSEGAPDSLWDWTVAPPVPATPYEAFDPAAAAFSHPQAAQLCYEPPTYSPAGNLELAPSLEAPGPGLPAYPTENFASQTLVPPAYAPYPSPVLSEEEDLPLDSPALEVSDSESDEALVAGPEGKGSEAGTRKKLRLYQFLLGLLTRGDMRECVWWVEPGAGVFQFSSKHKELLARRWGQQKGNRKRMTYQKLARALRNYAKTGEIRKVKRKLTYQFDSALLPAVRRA
CRX, sequence (O43186 whole entry): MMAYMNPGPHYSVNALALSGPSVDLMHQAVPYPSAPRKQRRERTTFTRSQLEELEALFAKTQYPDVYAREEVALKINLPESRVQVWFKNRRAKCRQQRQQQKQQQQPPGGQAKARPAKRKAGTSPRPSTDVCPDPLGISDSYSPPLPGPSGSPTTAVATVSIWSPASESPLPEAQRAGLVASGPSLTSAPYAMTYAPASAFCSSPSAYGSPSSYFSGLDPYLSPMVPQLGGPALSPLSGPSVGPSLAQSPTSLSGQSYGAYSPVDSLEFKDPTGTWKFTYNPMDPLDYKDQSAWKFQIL
ETV6, sequence (P41212 whole entry): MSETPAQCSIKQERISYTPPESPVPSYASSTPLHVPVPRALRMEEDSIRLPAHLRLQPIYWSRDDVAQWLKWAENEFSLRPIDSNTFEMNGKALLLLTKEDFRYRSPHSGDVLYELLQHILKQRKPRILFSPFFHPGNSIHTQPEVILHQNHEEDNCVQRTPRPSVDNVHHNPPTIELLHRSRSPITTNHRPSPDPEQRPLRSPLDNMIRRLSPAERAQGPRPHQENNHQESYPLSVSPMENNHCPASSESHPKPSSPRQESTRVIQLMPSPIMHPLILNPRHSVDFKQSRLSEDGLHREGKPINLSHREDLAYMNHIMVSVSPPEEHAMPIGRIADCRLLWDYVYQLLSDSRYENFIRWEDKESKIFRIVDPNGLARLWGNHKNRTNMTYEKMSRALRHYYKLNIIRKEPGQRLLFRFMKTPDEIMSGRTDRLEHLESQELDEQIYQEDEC
ELF1, sequence (P32519 whole entry): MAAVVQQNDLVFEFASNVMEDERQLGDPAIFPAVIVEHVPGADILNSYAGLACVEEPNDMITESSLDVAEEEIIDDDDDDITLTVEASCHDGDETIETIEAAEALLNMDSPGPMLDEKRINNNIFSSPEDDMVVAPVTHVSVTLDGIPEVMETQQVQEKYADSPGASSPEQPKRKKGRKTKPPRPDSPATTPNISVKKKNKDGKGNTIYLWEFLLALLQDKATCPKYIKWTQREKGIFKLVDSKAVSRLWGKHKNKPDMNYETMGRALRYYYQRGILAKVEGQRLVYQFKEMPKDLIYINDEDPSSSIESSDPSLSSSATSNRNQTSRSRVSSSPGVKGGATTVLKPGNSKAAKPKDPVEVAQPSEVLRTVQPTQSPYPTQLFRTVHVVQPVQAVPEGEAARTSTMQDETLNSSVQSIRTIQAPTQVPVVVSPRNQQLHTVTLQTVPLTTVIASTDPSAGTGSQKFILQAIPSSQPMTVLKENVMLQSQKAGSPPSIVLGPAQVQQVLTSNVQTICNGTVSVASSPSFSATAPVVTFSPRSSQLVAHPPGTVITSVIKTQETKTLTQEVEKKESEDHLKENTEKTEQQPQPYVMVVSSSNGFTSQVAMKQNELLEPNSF

| Sequence | binding signal (GABPA) | binding signal (FEV) | binding signal (SPIC) | binding signal (ELF4) | binding signal (ETV2) | binding signal (CRX) | binding signal (ETS2) | binding signal (ETV7) | binding signal (ELF5) | binding signal (SPIB) | binding signal (ERG) | binding signal (ELF1) | binding signal (SPI1) | binding signal (ELK3) | binding signal (ELK4) | binding signal (ELF3) | binding signal (ETV6) |
| --- | --- | --- | --- | --- | --- | --- | --- | --- | --- | --- | --- | --- | --- | --- | --- | --- | --- |
| AAAGGC | 1.1 fold enrichment (6-mer frequency, TF over GST control) | 1.01 fold enrichment (6-mer frequency, TF over GST control) | 1 fold enrichment (6-mer frequency, TF over GST control) | 1.04 fold enrichment (6-mer frequency, TF over GST control) | 1.04 fold enrichment (6-mer frequency, TF over GST control) | 1.03 fold enrichment (6-mer frequency, TF over GST control) | 1 fold enrichment (6-mer frequency, TF over GST control) | 1.03 fold enrichment (6-mer frequency, TF over GST control) | 1 fold enrichment (6-mer frequency, TF over GST control) | – | – | – | – | – | – | – | – |
| TGCAGA | – | – | 1.06 fold enrichment (6-mer frequency, TF over GST control) | 1 fold enrichment (6-mer frequency, TF over GST control) | – | – | – | – | – | 1.03 fold enrichment (6-mer frequency, TF over GST control) | – | – | – | – | – | – | – |
| GTGGCC | 1.06 fold enrichment (6-mer frequency, TF over GST control) | 1.14 fold enrichment (6-mer frequency, TF over GST control) | 1.02 fold enrichment (6-mer frequency, TF over GST control) | 1.02 fold enrichment (6-mer frequency, TF over GST control) | – | – | 1.01 fold enrichment (6-mer frequency, TF over GST control) | 1.01 fold enrichment (6-mer frequency, TF over GST control) | – | 1.2 fold enrichment (6-mer frequency, TF over GST control) | 1.1 fold enrichment (6-mer frequency, TF over GST control) | 1.05 fold enrichment (6-mer frequency, TF over GST control) | 1.2 fold enrichment (6-mer frequency, TF over GST control) | 1.22 fold enrichment (6-mer frequency, TF over GST control) | 1.03 fold enrichment (6-mer frequency, TF over GST control) | 1.09 fold enrichment (6-mer frequency, TF over GST control) | 1.1 fold enrichment (6-mer frequency, TF over GST control) |
